# Measurements taken from the supplement of paper PMC6555819.
# Tested on: RARb:RXRa (NR concentration 270 nM, RXRa partner concentration 90 nM)
# Assay: PBM binding z-score (relative to random genomic background probes); higher = stronger binding; sequences stand for … in GC…GCGATTGACAGCGTAGAATGAAGG
# Method in brief: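 Probes were double-stranded and carried 34-nt variable regions with direct-repeat seeds, single-nucleotide variants, half-site ablations and random human genomic background sequences, printed on custom Agilent 4×180K protein-binding microarrays. Arrays were incubated 1 h with ligand-free nuclear receptor dimers in PBS pH 7.4, 2% milk, 0.02% Triton X-100, 1 mM DTT, 0.2 mg/mL BSA and 0.4 mg/ml salmon testes DNA. Antibodies against each partner (one per run) detected binding, and scanned fluorescence was regression-normalized. Binding z-scores use the random background probes as reference.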
row,Sequence,PBM binding z-score
1,TGTCAAAGTTCAAAGGTAATGTAAGTATCCACAC,4.94
2,GCTTGTAGATCTAGGTTAAGAAAGACTAAGCTAA,0.0938
3,TCTAGTTGGTCACGGAGGTCACATACGACGGGTA,3.84
4,TGAATGAGGTTAAAGATCAGCGAACGTGGCGTCG,1.88
5,TCTTGTACATCAATAGAGGTTAAGAAAGTGCGCT,1.08
6,GGAACGCGGGCAAGTTGATAGCAGAGTTTGATGG,0.294
7,AGTCAAAGTTCAGGACGAGGTAACGGAAAGCACG,4.22
8,ACAGACAGGTGAGAGAAGGTAACTCAGCTGGACG,0.565
9,TCATATAGGTAAATGCTAGGGGAAAGTCCGATCT,0.327
10,CCTTACGGGTCACTCCAGGTTATTGCATCGGAGT,3.56
11,GCAGACAGGAGAAACGCAGGTAACTCAGGGTGGC,-0.624
12,CCGAGTACGTTATGGGGCATTCAGGCAACGGTGA,0.16
13,TCGAGTAGGCTAGTCGGGGCATTCAGCCAACATA,-0.223
14,CCAGACAGGTGAAAGGTAACTCAGTCTGGTACGC,1.4
15,CTCGAAAGGTCGGTTGAGGTGAGGATACGGATAA,3.18
16,TTACCAAGGTGAAGGTAGTTGATCCCTCTGTAGA,1.35
17,CCGACCGGGGCATAAGGTTACCATAAGCCAGCCC,1.8
18,CATACAGGGTCAGCTCGGCCAGAGTAGGGACGGC,4
19,ACTTGTTGGTCAGCTGAGGTCACACACAATTCGG,3.71
20,CCTGCTAGGTAATGGTCAGCTAATCTACAGTATG,0.113
21,CGTCCAGGGTCATAGGAGGTCAGTGAAGACAGAT,4.79
22,CCTTACGGTTCACTCCAGGTTATAGCATCGGAGT,1.29
